Test [1] is described as follows: OV-KATE Cancer Cell Toxicity qHTS against the NCATS CANVASS Library (AID 1347345). In outline: (§1)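 1000 cells/well seeded and rested 4 h at 37 °C before pin transfer of compounds in an 11-pnt series. Exposure 72 h at 37 °C/5% CO2; viability by CellTiter-Glo luminescence after 15 min at room temperature.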
Background: In qHTS, concentration-response curves come from the screen itself.

Test [2] can be described thus: OV-SAHO Cancer Cell Toxicity qHTS against the NCATS CANVASS Library (AID 1347348). Note: nearly all actives have a fitted effect of over 55% in size. Note: potency is the fitted concentration of half-maximal effect. In outline:
as §1

Test [3] in a line: SW1088 Cancer Cell Toxicity qHTS against the NCATS CANVASS Library (AID 1347350). Note: nearly all actives have a fitted effect of over 75% in size. Note: potency is the fitted concentration of half-maximal effect. Summed up: as §1
The nature of test [4]: A2780 Cisplatin Sensitive Ovarian Cancer Cell Toxicity qHTS against the NCATS CANVASS Library (AID 1347353). Note: nearly all actives have a fitted effect of over 60% in size. Note: potency is the fitted concentration of half-maximal effect. In outline: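 A2780 cisplatin-sensitive cells (750 per well) were seeded, left 4 h at 37 °C, then pin-dosed in an 11-point series. After 72 h at 37 °C/5% CO2, viability was measured as ATPLite luminescence.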
Test [5] can be described thus: HEK-293 Cancer Cell Toxicity qHTS against the NCATS CANVASS Library (AID 1347355). Note: series mostly up to about 46 µM; nearly all actives have a fitted effect of over 65% in size. Summed up:
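Cells were seeded at 1000 per well and allowed to settle 4 hours at 37 degrees C before pin transfer of compounds as an 11-point series. Viability was read by CellTiter-Glo luminescence after 72 hours' exposure.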

Test [6] can be described thus: HEK293 24hr Apoptosis Induction qHTS against the NCATS CANVASS Library (AID 1347359). Summed up:
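HEK293 cells, 500 per well, exposed to an 11-point compound series for 24 hours at 37 degrees C. Caspase 3/7 activity read by Caspase-Glo luminescence (DEVD substrate) after 15 min at room temperature.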

Test [7] concerns the target Luciferin 4-monooxygenase (Photinus pyralis) (UniProt P08659). The test is described as follows: Firefly luciferase counterscreen qHTS: Assay Interference Panel against the NCATS CANVASS Library (AID 1347363). Note: series mostly up to about 57 µM. In outline:
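Purified P. pyralis luciferase (0.04 ug/mL, 4x reagent) added to Tris-acetate buffer with 0.013 mM D-luciferin, 0.013 mM ATP and 13.3 mM Mg-acetate; compounds preincubated 15 min, then luminescence read after 5 min, RT.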

The nature of test [8]: KB-8-5-11 Cancer Cell Toxicity qHTS against the NCATS CANVASS Library (AID 1347364). Note: nearly all actives have a fitted effect of over 75% in size. Summed up:
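KB-8-5-11 cells (500/well) in DMEM + 10% FBS were exposed to compounds in an 11-point qHTS series for 72 hr at 37C, 5% CO2. Viability was read by CellTiter-Glo luminescence.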

Test [9] in a line: SDT Cancer Cell Toxicity qHTS against the NCATS CANVASS Library (AID 1347365). Note: nearly all actives have a fitted effect of over 60% in size. In outline:
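SDT canine glioma cells (500 cells/well) were exposed to compounds in an 11-point series for 72 hr at 37C, 5% CO2; viability was read as ATP content by CellTiterGlo luminescence.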

Test [10] can be described thus: G06 Cancer Cell Toxicity qHTS against the NCATS CANVASS Library (AID 1347368). Note: nearly all actives have a fitted effect of over 60% in size. Summed up: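 G06 dog glioma cells seeded at 500 cells/well were exposed to compounds (11-point qHTS series) for 72 hr at 37C, 5% CO2; viability read as ATP content by CellTiterGlo luminescence.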
The nature of test [11]: qHTS for Hypoxia signaling pathway (HIF-1) antagonists against the NCATS CANVASS Library (AID 1347374). Note: nearly all actives have a fitted effect of over 60% in size. Note: potency is the fitted concentration of half-maximal effect. In outline: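 HRE-bla ME-180 cells (2,000/well, 0.5% dialyzed FBS) were pre-incubated 5 h, then given an 11-point compound series plus CoCl2 (60 uM solution as added) for 17 h at 37C. CCF4 β-lactamase read (ex 405, em 460/530 nm) after 2 h at RT.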
A short description of test [12]: DH5-alpha competent E. coli microbial cell viability qHTS against the NCATS CANVASS Library (AID 1347377). To be noted: outcome: dose series up to 46.1 µM unless noted. Summed up: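 DH5-alpha E. coli suspension (0.9 OD culture diluted to 0.2 OD) exposed to compounds in an 11-point series, overnight at 37C, 5% CO2. Viability read as ATP by BacTiter-Glo luminescence after 20 min at room temperature.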

The nature of test [13]: Inflammasome Signaling qHTS Counterscreen: IL-1-beta AlphaLISA counterscreen against the NCATS CANVASS Library (AID 1347381).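 Note: cell-free check with purified IL-1β in medium and no THP-1 cells; series mostly up to about 57 µM.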 In outline: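 To flag interference with the AlphaLISA read-out, a known amount of purified IL-1-beta (4 pg) replaced cell supernatant. Detection used anti-IL-1-beta acceptor beads, biotinylated antibody and streptavidin donor beads at room temperature.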

Test [14] in a line: qHTS for Activators of p53 Stress Response Pathway screened against the NCATS CANVASS Library (AID 1347388). In outline:
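p53RE-bla HCT-116 cells (4000/well) were pre-incubated for 5 h, then treated with compound (11 points) for 16 h at 37C. After 2 h with CCF4, the 460/530 nm ratio gave reporter activation; CellTiter-Glo measured viability.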

A short description of test [15]: qHTS for activators of Nrf2/ARE signaling pathway screened against the NCATS CANVASS Library (AID 1347391). Note: nearly all actives have a fitted effect of over 60% in size. Summed up:
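ARE-bla HepG2 beta-lactamase reporter cells, 2000 cells/well, were preincubated 5 h, then exposed to compounds (11-point series) for 16 h at 37C. CCF4 fluorescence (ex 405, em 460/530 nm) after 2 h at room temperature.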

Test [16] can be described thus: qHTS for activators of dead-cell proteases activity screened against the NCATS CANVASS Library (AID 1347392).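 Note: luminescence from protease leaking out of membrane-damaged cells cleaving impermeant substrate; rising signal means more cytotoxicity.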 In outline: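 HepG2 cells, 2000/well, attached 18 h at 37C, then exposed to compounds (11-point qHTS) for 5 h. Dead-cell protease release read as luminescence from cell-impermeant AAF-aminoluciferin substrate after 15 min at room temperature.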
Test [17] in a line: qHTS for inhibitors of ER calcium dysfunction: SERCaMP assay screened against the NCATS CANVASS Library (AID 1347393). Note: nearly all actives have a fitted effect of over 40% in size. Note: potency is the fitted concentration of half-maximal effect. Summed up:
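SH-SY5Y GLuc-SERCaMP, 1000 cells/well, 4 h attach; cpd 16 h, 37C/5% CO2; thapsigargin (added as 6x 600 nM) 4 h; coelenterazine; luminescence. Reduced reporter release = ER Ca stabilization.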

Test [18] is described as follows: qHTS for inhibitors of Wild type Zika virus screened against the NCATS CANVASS Library (AID 1347396).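 Note: ATP luminescence of surviving cells so rescue from viral cell killing; series mostly up to about 46 µM.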 Summed up:
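Vero 766 (African green monkey) cells, 1000 per well, attached overnight, then compounds were added in an 11-point series before wild-type Zika virus infection. After 72 h at 37C, cell viability was read as CellTiter Glo luminescence.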

Test [19] in a line: HPAF-II 12hr Apoptosis Induction qHTS against the NCATS CANVASS Library (AID 1347358). Summed up:
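HPAF-II cells (500/well, DMEM + 10% FBS) were exposed to compounds for 12 hours at 37 degrees C. Caspase-3/7 activity was then read by Caspase-Glo 3/7 luminescence after 15 min at room temperature.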

Test [20] can be described thus: qHTS for ATAD5 Agonist screened against the NCATS CANVASS Library (AID 1347367).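 Note: luciferase reporter driven by ATAD5 which rises upon DNA damage.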 In outline: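 HEK293T cells stably carrying an ATAD5-controlled luciferase reporter (2000 cells/well) attached for 5 hr, then received compounds in an 11-point series for 16hr at 37C. Luminescence was read after a 30 min room-temperature reagent step.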

The structures appear in SMILES notation. Results filed as inconclusive are left out. Active and inactive are the calls of the source. Calls come from the whole dose curve; as a rule, active = well fitted curve in the direction sought with a large enough effect; inconclusive = small, poorly fitted or top-dose-only effect, or another doubt; inactive = no such curve, though single readings can be large; an effect the other way counts as inactive or inconclusive.

Chain of Luciferin 4-monooxygenase (Photinus pyralis) (P08659 whole entry, looked up): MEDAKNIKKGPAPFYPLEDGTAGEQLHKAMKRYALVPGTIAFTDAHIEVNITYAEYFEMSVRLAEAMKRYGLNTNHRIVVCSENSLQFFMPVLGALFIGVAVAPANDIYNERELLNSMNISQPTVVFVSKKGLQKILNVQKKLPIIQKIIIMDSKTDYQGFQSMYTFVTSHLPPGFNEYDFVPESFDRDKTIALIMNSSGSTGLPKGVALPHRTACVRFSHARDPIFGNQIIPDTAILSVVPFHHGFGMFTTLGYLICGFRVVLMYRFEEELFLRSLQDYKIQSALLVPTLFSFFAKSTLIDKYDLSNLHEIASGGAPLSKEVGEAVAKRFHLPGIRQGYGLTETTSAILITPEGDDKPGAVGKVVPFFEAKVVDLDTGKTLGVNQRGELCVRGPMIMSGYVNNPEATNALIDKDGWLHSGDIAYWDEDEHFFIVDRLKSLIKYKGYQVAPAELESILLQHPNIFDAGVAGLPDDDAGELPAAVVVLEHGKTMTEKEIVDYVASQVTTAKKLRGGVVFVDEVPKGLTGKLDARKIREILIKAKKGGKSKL

Turning to `CC(CCC[C@]1(C)C(=O)C=C[C@@]23C[C@]4(C)O[C@@H](C[C@@H]4[C@H]2O)C31)C(=O)O` (stereo not given in full), the Potency result in test [1], in [2], in test [3], in test [4], in test [5] and in [6] was “inactive” in each case. Further, the Potency entry in [7], in test [8], in test [9], in [10], in test [11] and in test [14] was “inactive” each time. Also, the Potency result in test [15], in [16] and in [17] was “inactive” each time. In addition, the outcome in test [12], in test [13] and in test [18] was inactive.
For the compound `CC1=C2CC[C@]3(C)[C@H](CC=C4[C@@H]5CC(C)(C)CC[C@@H]5C(=O)[C@H](O)[C@]43C)[C@@]2(C)C=C(O)C1=O`, the Potency result in [19], in test [7], in [9], in test [20], in [10] and in test [14] was “inactive” throughout. Also, the Potency entry in test [16] was “inactive”. For the same compound, the Potency is 9.41 µM (active) in test [11] and 12.2 µM (active) in test [17]. The result in [12], in test [13] and in [18] was inactive.
As to `CCCc1c2c([nH]c(=O)c1C)C(=O)c1[nH]c(=O)c(C)c(CCC)c1C2=O`, the Potency was 11.8 µM (active) in [2], 8.41 µM (active) in [3], 14.8 µM (active) in test [4] and 9.41 µM (active) in [11]. Moreover, the Potency result in test [5], in [19], in test [6], in [7], in test [8] and in test [20] was “inactive” throughout. Moreover, the Potency result in test [14] and in test [16] was “inactive” throughout. Besides, the compound was called inactive in test [12], in test [13] and in test [18].
With `CN1C(=O)C(=O)N2C(=C[C@]3(c4c[nH]c5ccccc45)c4ccccc4N[C@H]23)C1=O`, the Potency result in test [1], in [2], in test [3], in test [4], in test [5] and in test [6] was “inactive” in each case. Moreover, the Potency result in test [7], in test [8], in test [9], in test [20], in test [10] and in test [11] was “inactive” throughout. The Potency entry in test [14], in [15], in test [16] and in test [17] was “inactive” each time. For the same compound, the outcome in test [12], in [13] and in test [18] was inactive.
For `O=C1CC(c2ccc(O)cc2)Oc2cc(O)cc(O)c21` (stereo not given), the Potency entry in [1], in test [2], in test [3], in test [4], in test [5] and in [19] was “inactive” in each case. The Potency result in test [6], in test [7], in [8], in test [9], in [20] and in [10] was “inactive” each time. The Potency result in test [14], in [15] and in test [16] was “inactive” throughout. Further, the compound was classed as inactive in [12], in [13] and in [18].
As to `CC1(C)CC[C@]2(CO)CC[C@]3(C)C(=CCC4[C@@]5(C)CC[C@H](O)C(C)(C)C5CC[C@]43C)C2C1` (stereo not given in full), the Potency result in test [1], in [2], in test [3], in test [4], in test [5] and in test [19] was “inactive” throughout. Also, the Potency result in test [6], in test [8], in [9], in test [20], in test [10] and in [11] was “inactive” in each case. The Potency result in [14], in test [15] and in test [17] was “inactive” throughout. Also, the outcome in [12], in [13] and in test [18] was inactive.

These data come from PubChem BioAssay (NCATS).
